Data: PubChem BioAssay AID2521 (Sanford-Burnham Center for Chemical Genomics, 2010)
The campaign covered roughly 330,000 compounds. About 1,100 (0.33%) were called active. This is one part of a sample in which actives are shown more often than they occur. Unmarked numbers belong to inactive results.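 How the source made its calls: active means inhibition above about 40% at 20 µM (limit read from the data); inactive means the rest.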

What follows are compounds tested against Apelin receptor (Homo sapiens) (UniProt P35414) (assay: antagonists of human apelin receptor APJ, primary screen, CHO-K1 cells, beta-arrestin complementation, luminescence (AID 2521;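 further: cells challenged with 10 nM apelin-13 agonist together with compound; plate controls were apelin-13 plus DMSO wells for no effect and DMSO wells lacking apelin-13 for full effect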)). Conditions: at 20 µM, stronger effect = higher value.
Chain of Apelin receptor (Homo sapiens) (P35414 whole entry, looked up): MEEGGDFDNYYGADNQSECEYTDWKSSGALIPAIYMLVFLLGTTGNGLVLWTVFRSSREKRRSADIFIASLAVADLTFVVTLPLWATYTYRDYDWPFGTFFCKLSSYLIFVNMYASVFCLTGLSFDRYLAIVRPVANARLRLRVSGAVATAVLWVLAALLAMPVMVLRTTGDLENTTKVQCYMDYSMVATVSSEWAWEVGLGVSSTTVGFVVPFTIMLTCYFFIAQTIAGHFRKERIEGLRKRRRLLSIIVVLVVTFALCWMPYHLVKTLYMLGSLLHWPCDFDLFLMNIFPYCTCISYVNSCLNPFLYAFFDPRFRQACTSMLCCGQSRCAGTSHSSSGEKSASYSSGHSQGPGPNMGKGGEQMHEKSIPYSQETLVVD

| Structure (SMILES) | inhibition |
| --- | --- |
| CC1CC2=C(CC1/C=N/NC(N)=S)C(C)(C)CCC2 (stereo unspecified) | 49.2% (active) |
| Cc1cccc(NC(=S)Nc2ccc(Cl)c(Cl)c2)c1 | 9.23% |
| CCOC(=O)CN1C(=O)C(=O)c2cc(C)ccc21 | -0.658% |
| COc1ccc(NC(=O)/C(Cl)=C(/Cl)S(=O)Cc2ccc(C)cc2)cn1 (stereo unspecified) | 89.8% (active) |
| O=C(NCCCc1ccccc1)C1CCC(=O)N(CCc2ccc(Cl)cc2)C1 (stereo unspecified) | 4.1% |
| CCCc1nc2c(C)cc(-c3nc4ccccc4n3C)cc2n1Cc1ccc(-c2ccccc2C(=O)O)cc1 | 9.96% |
| O=C(N=C1SC2CS(=O)(=O)CC2N1c1ccccc1)c1ccccc1 (stereo unspecified) | -0.987% |
| CC(C)C(=O)N1CC(=O)Nc2ccc(F)cc2C1c1ccc(F)cc1 (stereo unspecified) | 5.88% |
| Cc1cccc(NC(=O)c2sc3nc(N4CCOCC4)c4c(c3c2N)CCCC4)c1 | 0.268% |
| COc1ccc(N2CC(NS(=O)(=O)c3ccc4ccccc4c3)CC2=O)cc1 (stereo unspecified) | 1.28% |
| C=CCn1c(C(C)NC(=O)CC)nc2ccccc21 (stereo unspecified) | 8.11% |
| CC(C)C[C@@H](N)c1nnc(SCC(=O)c2ccc(Cl)cc2)o1 | 6.62% |
| CCCNc1ncnc2sc(C)c(C)c12 | 19.7% |
| CN1CCN(/N=C2/C(=O)Nc3ccc([N+](=O)[O-])cc32)CC1 | 2.6% |
| O=C(NCCS(=O)(=O)NCc1ccc(Cl)cc1)c1ccccc1 | -4.12% |
| CCOC(=O)c1c(/N=C/C2C(=O)CC(C)(C)CC2=O)sc(C)c1C | 3.91% |
| COc1ccc(S(=O)(=O)n2cnc3ccccc32)c(C)c1 | 2.56% |
| CC1CCCCN1C(=O)CCS(=O)(=O)Cc1ccccc1 (stereo unspecified) | 11.3% |
| Cc1nc2cc(NCc3cccs3)ccc2n1C | 1.26% |
| CN(CC(=O)Nc1ccc(F)c(F)c1F)C(=O)C1CC(=O)N(C2CCCC2)C1 (stereo unspecified) | 19.9% |
| Cc1nc(CN2CCN(C(=O)CCc3nnc(Cc4c[nH]c5ccccc45)o3)CC2)cs1 | 21.1% |
| COC(=O)c1nc2n(n1)C(c1ccc([N+](=O)[O-])cc1)C(C(=O)Nc1ccc(Cl)cc1)=C(C)N2 (stereo unspecified) | 2.59% |
| COc1cc(/C=C(\C#N)c2nc3c(s2)CC(C)CC3)ccc1O (stereo unspecified) | 40.9% (active) |
| O=[N+]([O-])c1c(NCCO)cc(Sc2nc3ccccc3s2)c2nonc12 | 95.4% (active) |
| Cc1ccc(/C=N/NC(=S)Nc2cccc(S(=O)(=O)N(C)C)c2)o1 | -8.56% |
| CC(C)C(=O)N1CCC2(CC1)Oc1ccc(F)cc1C(=O)C21CC(c2ccccc2)=NO1 (stereo unspecified) | -0.0582% |

| Structure (SMILES) | inhibition |
| --- | --- |
| COc1ccc(-c2csc(NC(=O)COC(=O)Cc3ccc(Cl)cc3Cl)n2)cc1 | 4.6% |
| CC(=O)N1c2ccc(S(=O)(=O)N3CCC(C(=O)NCc4ccc(F)cc4)CC3)cc2CC1C (stereo unspecified) | 7.14% |
| Cc1cc(/C=N/NC(=O)CC2(C)OCCO2)c(C)n1-c1ccc(Cl)c(Cl)c1 | -22.8% |
| CC(OC(=O)CN1C(=O)c2ccccc2C1=O)C(=O)c1ccccc1 (stereo unspecified) | 23% |
| S=C(NNC(=S)NC1CC2C=CC1C2)NC1CC2C=CC1C2 (stereo unspecified) | 9.22% |
| CC(CN1CCOCC1)OC(=O)c1ccc(C(C)(C)C)cc1 (stereo unspecified) | 77% (active) |
| CCc1ccc2c(c1)C1(NN=C(c3ccccc3)S1)C(=O)N2 (stereo unspecified) | 43.3% (active) |
| O=C(c1ccccc1Cl)N(Cc1ccccc1F)N1C(=O)CCCC1=O | -12.8% |
| CSC1=N/C(=C\C=C\c2cccs2)C(=O)S1 | 5.36% |
| Cc1ccc(N=Cc2c(O)n(-c3nccs3)c(=O)c3ccccc23)c(C)c1 | -0.923% |
| Cc1c(C(=O)N2CCCc3ccccc32)sc2nc(-c3ccccc3)cn12 | 21% |
| CCNC(=S)N(CCN(CC)CC)Cc1cc2cc3c(cc2[nH]c1=O)OCO3 | 12.3% |
| O=C1C(Cc2ccc(O)cc2)NC(=S)N1Cc1ccccc1 (stereo unspecified) | 7.09% |
| O=C(/C=C/c1cccs1)NCc1cccnc1 | -1.62% |
| COc1ccc(N2CCN(C(=O)CNS(=O)(=O)c3ccc(C)c(C)c3)CC2)cc1 | 3.43% |
| Cc1cccc(N(C(=O)c2ccc(CN3CCOCC3)o2)C(C(=O)NC2CCCCC2)c2ccc(F)cc2)c1 (stereo unspecified) | 0.911% |
| Cc1ccc(S(=O)(=O)N2CCN(CC(=O)N/N=C/c3cc([N+](=O)[O-])ccc3Cl)CC2)cc1 | -9.95% |
| O=C(CCl)NNc1cccc(Cl)n1 | 47.2% (active) |
| CCCn1nc2cc(C(=O)NCc3ccccc3)ccc2c1OCC | -8.45% |
| NC(=O)NC(=O)C(OC(=O)CCNS(=O)(=O)c1ccccc1)c1ccccc1 (stereo unspecified) | 12.8% |
| COc1cccc(/C=C2/SC(=S)N(CC(=O)NC3C=CS(=O)(=O)C3)C2=O)c1 (stereo unspecified) | 2.32% |
| C[C@H](NC(=O)c1nc[nH]c1C(=O)NCC(=O)OC(C)(C)C)C(=O)OCc1ccccc1 | -0.246% |
| COC(=O)c1ccc(NCC(=O)c2ccccc2)cc1 | 72.4% (active) |
| Cc1ccc(NC(=S)N(CCCN2CCCC2)Cc2cccn2Cc2ccc(Cl)cc2)cc1 | -11.3% |
| Brc1cc(Br)c(Oc2cc(Br)c(Br)cc2Br)cc1Br | 11.9% |
